Data on 38 molecules can be found in PubChem BioAssay AID1259245 (Vanderbilt High Throughput Screening Facility, 2017).

Among all 40,000 compounds or so, about 1,400 (3.5%) were called active.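 The calls were made as follows: active = any of four per-well response measures lying three or more SD from its plate-wide compound average, in either direction; inactive = the rest, inconclusive results apart.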 What follows is part of a selection rich in actives, with near analogues and random picks from the rest.

Voltage-dependent calcium channel gamma-2 subunit (Mus musculus) + Glutamate receptor 2 (Rattus norvegicus), sequence (O88602 whole entry, looked up): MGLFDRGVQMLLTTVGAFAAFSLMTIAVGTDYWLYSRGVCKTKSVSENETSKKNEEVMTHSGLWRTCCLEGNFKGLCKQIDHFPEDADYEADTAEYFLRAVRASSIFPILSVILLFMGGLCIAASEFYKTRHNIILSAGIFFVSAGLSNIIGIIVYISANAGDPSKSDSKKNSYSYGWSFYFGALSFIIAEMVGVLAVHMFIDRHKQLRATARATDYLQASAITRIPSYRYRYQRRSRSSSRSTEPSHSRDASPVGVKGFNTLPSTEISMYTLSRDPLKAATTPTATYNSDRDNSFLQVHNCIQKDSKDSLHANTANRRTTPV
Voltage-dependent calcium channel gamma-2 subunit (Mus musculus) + Glutamate receptor 2 (Rattus norvegicus), sequence (P19491 whole entry, looked up): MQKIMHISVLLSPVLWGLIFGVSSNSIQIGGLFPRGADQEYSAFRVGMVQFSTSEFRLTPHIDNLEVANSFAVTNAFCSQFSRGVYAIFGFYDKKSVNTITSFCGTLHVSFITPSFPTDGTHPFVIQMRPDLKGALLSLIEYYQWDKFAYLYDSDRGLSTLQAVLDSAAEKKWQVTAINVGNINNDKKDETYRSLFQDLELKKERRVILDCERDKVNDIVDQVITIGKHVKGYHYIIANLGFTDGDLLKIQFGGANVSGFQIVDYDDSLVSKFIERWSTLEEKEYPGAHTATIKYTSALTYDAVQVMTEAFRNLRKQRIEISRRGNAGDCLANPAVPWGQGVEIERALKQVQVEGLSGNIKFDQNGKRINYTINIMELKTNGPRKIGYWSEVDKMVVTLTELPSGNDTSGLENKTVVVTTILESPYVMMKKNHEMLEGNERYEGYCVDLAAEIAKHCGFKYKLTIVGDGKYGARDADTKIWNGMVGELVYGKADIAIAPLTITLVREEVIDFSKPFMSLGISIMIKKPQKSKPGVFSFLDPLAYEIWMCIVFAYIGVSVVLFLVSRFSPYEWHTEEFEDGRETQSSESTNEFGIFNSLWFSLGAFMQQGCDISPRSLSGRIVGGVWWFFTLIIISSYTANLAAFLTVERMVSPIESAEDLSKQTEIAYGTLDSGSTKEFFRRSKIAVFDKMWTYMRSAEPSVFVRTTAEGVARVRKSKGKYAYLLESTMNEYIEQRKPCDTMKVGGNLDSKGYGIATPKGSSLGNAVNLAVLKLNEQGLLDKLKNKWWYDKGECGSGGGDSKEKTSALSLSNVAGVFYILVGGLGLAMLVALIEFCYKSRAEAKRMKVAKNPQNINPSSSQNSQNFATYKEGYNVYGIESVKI

The test concerns the target Voltage-dependent calcium channel gamma-2 subunit (Mus musculus) + Glutamate receptor 2 (Rattus norvegicus) (UniProt O88602+P19491). The test can be described thus: modulators of GluA2-stargazin AMPA receptor complexes, primary screen, cell-based, membrane potential dye (AID 1259245). Particulars: HEK293 GluA2+stargazin, membrane potential dye (FDSS), glutamate EC50, at 30 µM, hits were called plate by plate, in both directions; compound max-min signal: compound-alone response (agonism); glutamate slope, % of max: measured here: glutamate response slope, % max.
Take `CCCC(CCC)C(=O)Nc1cc(C)nn1-c1nc2c(cnn2-c2cccc(Cl)c2)c(=O)[nH]1`: the compound max-min signal stood at 0.134; the glutamate response, % of max is 34% (inactive); the glutamate slope, % of max was found to be 47.5%.

Take `COc1ccc(Cl)cc1NC(=O)CC1C(=O)NCCN1C(=S)Nc1ccccc1` (centres undefined): the compound max-min signal is 0.205; the glutamate response, % of max is 26.6% (active); the glutamate slope, % of max worked out at 35.6%.

As to `O=C(CCSc1ccccc1)NCC1(c2cccs2)CCOCC1`, the compound max-min signal came to 0.0983; the glutamate response, % of max was 28% (inactive); the glutamate slope, % of max turned out to be 50.4%.

In the case of `CCOC(=O)c1ccc(-n2c(C)c(C)n3c4c(=O)n(CC)c(=O)n(C)c4nc23)cc1`, the compound max-min signal was determined as 0.126; the glutamate response, % of max was 48.1% (inactive); the glutamate slope, % of max amounted to 62.4%.

For `CCn1ccnc1N1CCN(C(=O)c2ccccc2Cl)CC1`, the compound max-min signal came to 0.0774; the glutamate response, % of max was 50% (inactive); the glutamate slope, % of max amounted to 67.4%.

Take `COc1cn(CC(=O)Nc2cccc(C)c2C)c(CN2CCOCC2)cc1=O`: the compound max-min signal amounted to 0.0306; the glutamate response, % of max was 11% (inactive); the glutamate slope, % of max amounted to 23.6%.

On to `COc1cccc(C(CNC(=O)c2ccc(OC(C)C)cc2)N2CCOCC2)c1` (centres undefined), for which the compound max-min signal is 0.0693; the glutamate response, % of max is 22.5% (inactive); the glutamate slope, % of max was 42.1%.

Consider `COc1ccc(S(=O)(=O)N2CCN(c3ccc4nncn4n3)CC2)cc1C`, for which the compound max-min signal was 0.114; the glutamate response, % of max was 18.4% (inactive); the glutamate slope, % of max was 44.4%.

For the molecule `Cc1nn(CCNC(=O)c2cccc([N+](=O)[O-])c2)c(C)c1Cl`, the compound max-min signal amounted to 0.133; the glutamate response, % of max was 50.5% (inactive); the glutamate slope, % of max is 65.4%.

With `O=C(NCC(O)(c1ccccc1)C1CC1)c1ccccc1Br` (centres undefined), the compound max-min signal was determined as 0.0722; the glutamate response, % of max is 13.9% (inactive); the glutamate slope, % of max worked out at 40%.

As for `CSc1ccccc1NC(=O)C(=O)NCC(O)(c1ccco1)C1CC1` (centres undefined), the compound max-min signal came to 0.142; the glutamate response, % of max was 47.7% (inactive); the glutamate slope, % of max was 61%.

Consider `CCOC(=O)CNC(=O)C(=O)c1c(C)[nH]c2ccccc12`, for which the compound max-min signal was 0.14; the glutamate response, % of max is 51.3% (inactive); the glutamate slope, % of max was 67.4%.

`Cn1cc(C(=O)NCc2c(F)cccc2F)nn1`: the compound max-min signal came to 0.0862; the glutamate response, % of max is 93.4% (active); the glutamate slope, % of max worked out at 99.8%.

Take `O=C(/C=C/c1ccccc1)Nc1ccc(CC(=O)N2CCCC2)cc1`: the compound max-min signal came to 0.119; the glutamate response, % of max was 31.3% (inactive); the glutamate slope, % of max is 65.4%.

For the molecule `O=C(Nc1cccc(N2CCCS2(=O)=O)c1)c1cccc(F)c1`, the compound max-min signal was found to be 0.0432; the glutamate response, % of max is 21.4% (inactive); the glutamate slope, % of max was 45.7%.

For `Cc1ccccc1C(=O)Nn1cnc2c(cnn2C(C)(C)C)c1=O`, the compound max-min signal was 0.0501; the glutamate response, % of max is 31.3% (inactive); the glutamate slope, % of max was determined as 53.1%.

As for `CCn1nnc2c(N3CCN(CC(=O)Nc4c(C)cc(C)cc4C)CC3)ncnc21`, the compound max-min signal is 0.0423; the glutamate response, % of max was 21.5% (inactive); the glutamate slope, % of max turned out to be 39.9%.

In the case of `CCc1ccc(S(=O)(=O)N2CCN(c3ccc(Nc4cccc(C)n4)nn3)CC2)cc1`, the compound max-min signal amounted to 0.366; the glutamate response, % of max is 22.6% (active); the glutamate slope, % of max stood at 37.7%.

In the case of `CCc1cccc(CC)c1NC(=O)Cn1nc(-c2ccco2)c2sc(N3CCCCC3)nc2c1=O`, the compound max-min signal is 0.0682; the glutamate response, % of max was 31.2% (inactive); the glutamate slope, % of max was 54.8%.

For the molecule `COc1ccc2c(=O)c(Oc3ccc(C(=O)Nc4cccnc4)cc3)c(C)oc2c1`, the compound max-min signal came to 0.137; the glutamate response, % of max is 24.4% (inactive); the glutamate slope, % of max was determined as 41.6%.

As for `COc1ccc(OC)c2sc(N(Cc3ccccn3)C(=O)Cc3ccc(S(C)(=O)=O)cc3)nc12`, the compound max-min signal was determined as 0.0642; the glutamate response, % of max is 28.9% (inactive); the glutamate slope, % of max was 45.5%.

For the molecule `Cc1cc(C(=O)Nc2nc(-c3cccs3)cs2)on1`, the compound max-min signal turned out to be 0.0444; the glutamate response, % of max was 13.4% (inactive); the glutamate slope, % of max worked out at 25.9%.

In the case of `CN(C)C(=O)N1CCN(S(=O)(=O)c2ccc(F)cc2)CC1`, the compound max-min signal worked out at 0.11; the glutamate response, % of max was 30.6% (inactive); the glutamate slope, % of max was determined as 58.2%.

On to `O=C(Nc1ccc([N+](=O)[O-])cc1Br)c1ccncc1`, for which the compound max-min signal is 0.216; the glutamate response, % of max was 21.7% (active); the glutamate slope, % of max was determined as 38.8%.

Take `COc1nn(C)cc1C(=O)NCCN1CCN(S(C)(=O)=O)CC1`: the compound max-min signal was determined as 0.0954; the glutamate response, % of max was 49.7% (inactive); the glutamate slope, % of max was 63.9%.

With `Cc1ccc(NC(=O)CSC2=NC(C)(C)N=C2c2ccccc2)c(C)c1`, the compound max-min signal was 0.112; the glutamate response, % of max is 41.7% (inactive); the glutamate slope, % of max turned out to be 61.7%.

Consider `CCOC(=O)C(CC)Sc1ccnc2c1c(=O)n(C)c(=O)n2C` (centres undefined), for which the compound max-min signal was determined as 0.0572; the glutamate response, % of max was 21.5% (inactive); the glutamate slope, % of max came to 49.8%.

Turning to `Cc1cccc(C)c1NC(=O)Cn1c(=O)n(C(C)C)c(=O)c2nscc21`, the compound max-min signal turned out to be 0.121; the glutamate response, % of max was 32.1% (active); the glutamate slope, % of max was 45.8%.

Turning to `CCOC(=O)c1cn(CC(=O)Nc2ccc(C)cc2Cl)c2nc(C)ccc2c1=O`, the compound max-min signal came out at 0.132; the glutamate response, % of max was 31.9% (inactive); the glutamate slope, % of max is 51%.

For `Cc1cnc2c(c1SCc1ccc([N+](=O)[O-])cc1)c(=O)n(C)c(=O)n2C`, the compound max-min signal was found to be 0.158; the glutamate response, % of max was 47.1% (active); the glutamate slope, % of max came out at 69.5%.

As for `CCOc1ccccc1C(=O)N1CCN(c2ccc(-c3ccccn3)nn2)CC1`, the compound max-min signal came out at 0.189; the glutamate response, % of max was 31.9% (active); the glutamate slope, % of max is 43.1%.

For the molecule `Cn1nc(NC(=O)c2ccc3c(c2)OCO3)c2c1NC(=O)CC2c1cccs1` (centres undefined), the compound max-min signal came to 0.101; the glutamate response, % of max was 34.8% (inactive); the glutamate slope, % of max is 53.9%.

Consider `CSc1cccc(NC(=O)Cn2c(=O)n(C3CC3)c(=O)c3nscc32)c1`, for which the compound max-min signal was determined as 0.107; the glutamate response, % of max is 26.5% (inactive); the glutamate slope, % of max is 50.3%.

Consider `CN1CCN(c2ccc(-c3cccc(NC(=O)COc4ccc(F)cc4F)c3)nn2)CC1`, for which the compound max-min signal is 0.0723; the glutamate response, % of max was 38.5% (inactive); the glutamate slope, % of max was 60.1%.

In the case of `O=C(NCc1ccsc1)c1c(F)cccc1F`, the compound max-min signal is 0.0794; the glutamate response, % of max is 28.8% (inactive); the glutamate slope, % of max worked out at 48.6%.

Turning to `COC(=O)Cn1c(=O)c2c(nc3n(-c4ccccc4C)c(C)c(C)n23)n(C)c1=O`, the compound max-min signal was 0.0754; the glutamate response, % of max is 36.6% (inactive); the glutamate slope, % of max worked out at 56.4%.

Turning to `O=S(=O)(NCC1(c2cccs2)CC1)c1ccc(OC(F)(F)F)cc1`, the compound max-min signal stood at 0.153; the glutamate response, % of max was 0.436% (active); the glutamate slope, % of max was 9.92%.

As for `Cn1cnc2cc(OC(=O)c3ccc(=O)[nH]n3)ccc21`, the compound max-min signal was 0.276; the glutamate response, % of max is 33% (active); the glutamate slope, % of max is 52.5%.
